PubChem BioAssay (NCI)
This is part of a sample that, as a whole, favours compounds with a hit. Of some 79,000 tested, about 15% had one in any assay. Values without a mark were called inactive. The source made the active and inactive calls. No stated cut-off is given here; in the data, active means growth inhibition above about 70%; inactive means the rest.

How the values were obtained:
[1] = NCI Yeast Anticancer Drug Screen. Data for the rad50 strain (AID 155);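 further: 0% = growth of vehicle-only cultures of the same strain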; conditions: S. cerevisiae rad50 strain growth inhibition, stronger effect = higher value
Method in brief: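 Genetically altered yeast (DNA repair pathway); compound treatment; growth inhibition vs vehicle ctrl.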

[2] = NCI Yeast Anticancer Drug Screen. Data for the mec2-1 strain (AID 157); conditions: S. cerevisiae mec2-1 strain, stronger effect = higher value
Method in brief: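 Mutant yeast (mec2-1) grown with compound; growth inhibition relative to vehicle control reported.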

[3] = NCI Yeast Anticancer Drug Screen. Data for the sgs1 mgt1 strain (AID 161);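 further: 0% = growth of cultures given vehicle only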; conditions: S. cerevisiae sgs1 mgt1 strain, stronger effect = higher value
Method in brief: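 Percent growth inhibition was derived by comparing compound-exposed mutant yeast with vehicle-exposed cultures. The strain carries alterations in DNA damage repair.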

[4] = NCI Yeast Anticancer Drug Screen. Data for the cln2 rad14 strain (AID 165);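 further: 0% = growth equal to vehicle treated cultures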; conditions: S. cerevisiae cln2 rad14 strain, stronger effect = higher value
Method in brief: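 Readout is yeast growth inhibition versus vehicle-treated controls, using a strain with cln2 and rad14 alterations exposed to compound.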

[5] = NCI Yeast Anticancer Drug Screen. Data for the bub3 strain (AID 167); conditions: S. cerevisiae bub3 mutant strain, stronger effect = higher value
Method in brief: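 Yeast carrying a defined mutation is treated with each compound, and growth is compared with that of vehicle-exposed cells to give inhibition.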

[6] = NCI Yeast Anticancer Drug Screen. Data for the mlh1 rad18 strain (AID 175); conditions: S. cerevisiae mlh1 rad18 strain growth inhibition, stronger effect = higher value
Method in brief: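 Genetically defined yeast (DNA repair-deficient) exposed to compounds; growth inhibition determined relative to vehicle.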

[7] = at 5.0 µM (retest, dose inferred, filed as 0.5)
[8] = at 50.0 µM (retest, dose inferred, filed as 5.0)

Compound `O=C(Nc1ccc(C(F)(F)F)cc1[N+](=O)[O-])C(=O)C(C(=O)c1ccc2ccccc2c1)C1OC(=O)c2ccccc21` (stereo not given) has a growth inhibition [1, 7] of 26%, a growth inhibition [1, 8] of 26% and a growth inhibition ([1]; at 50.0 µM) of 2.05%. It also gave a growth inhibition [2, 7] of 10%, a growth inhibition [2, 8] of 10% and a growth inhibition ([2]; at 50.0 µM) of 4.85%. It also gave a growth inhibition [3, 7] of 8%, a growth inhibition [3, 8] of 8% and a growth inhibition ([3]; at 50.0 µM) of 13.9%. The growth inhibition [4, 7] was 15%, the growth inhibition [4, 8] was 15% and the growth inhibition ([4]; at 50.0 µM) was -28.6%. For the same compound, the growth inhibition [5, 7] was 9%, the growth inhibition [5, 8] was 9% and the growth inhibition ([5]; at 50.0 µM) was 22.7%. The growth inhibition [6, 7] was 10%, the growth inhibition [6, 8] was 10% and the growth inhibition ([6]; at 50.0 µM) was 10.2%.
For `O=C(CNC(=O)OCc1ccccc1)NNc1ccccc1Cl`, the growth inhibition [1, 7] was 95% (active), the growth inhibition [1, 8] was 98% (active) and the growth inhibition ([1]; at 50.0 µM) was 98.7% (active). The growth inhibition [2, 7] was 94% (active), the growth inhibition [2, 8] was 99% (active) and the growth inhibition ([2]; at 50.0 µM) was 98.5% (active). The growth inhibition [3, 7] was 98% (active), the growth inhibition [3, 8] was 99% (active) and the growth inhibition ([3]; at 50.0 µM) was 97.1% (active). For the same compound, the growth inhibition [4, 7] was 97% (active), the growth inhibition [4, 8] was 98% (active) and the growth inhibition ([4]; at 50.0 µM) was 98.7% (active). The growth inhibition [5, 7] was 98% (active), the growth inhibition [5, 8] was 96% (active) and the growth inhibition ([5]; at 50.0 µM) was 99.2% (active). The growth inhibition [6, 7] was 98% (active), the growth inhibition [6, 8] was 99% (active) and the growth inhibition ([6]; at 50.0 µM) was 99.3% (active).
With `COc1ccnc2c1C(=O)c1nc3ccccc3c3ccnc-2c13` the growth inhibition [1, 7] was 14%, the growth inhibition [1, 8] was 89% (active) and the growth inhibition ([1]; at 50.0 µM) was 81.2% (active). For the same compound, the growth inhibition [2, 7] was -9%, the growth inhibition [2, 8] was 83% (active) and the growth inhibition ([2]; at 50.0 µM) was 79.8% (active). For the same compound, the growth inhibition [3, 7] was 9%, the growth inhibition [3, 8] was 83% (active) and the growth inhibition ([3]; at 50.0 µM) was 81.5% (active). The growth inhibition [4, 7] was 2%, the growth inhibition [4, 8] was 88% (active) and the growth inhibition ([4]; at 50.0 µM) was 80.8% (active). The growth inhibition [5, 7] was -15%, the growth inhibition [5, 8] was 86% (active) and the growth inhibition ([5]; at 50.0 µM) was 81% (active). For the same compound, the growth inhibition [6, 7] was 23%, the growth inhibition [6, 8] was 92% (active) and the growth inhibition ([6]; at 50.0 µM) was -21.9%.
For `O=C1CN(c2cccc(Cl)c2)C(=O)CN1/N=C/c1ccc[nH]1`, the growth inhibition [1, 7] was 4%, the growth inhibition [1, 8] was -3% and the growth inhibition ([1]; at 50.0 µM) was 98.4% (active). The growth inhibition [2, 7] was 7%, the growth inhibition [2, 8] was 0% and the growth inhibition ([2]; at 50.0 µM) was 99.2% (active). For the same compound, the growth inhibition [3, 7] was 10%, the growth inhibition [3, 8] was 0% and the growth inhibition ([3]; at 50.0 µM) was 98.7% (active). For the same compound, the growth inhibition [4, 7] was 2%, the growth inhibition [4, 8] was -3% and the growth inhibition ([4]; at 50.0 µM) was 97.9% (active). The growth inhibition [5, 7] was 1%, the growth inhibition [5, 8] was -3% and the growth inhibition ([5]; at 50.0 µM) was 98.3% (active). For the same compound, the growth inhibition [6, 7] was -3%, the growth inhibition [6, 8] was -5% and the growth inhibition ([6]; at 50.0 µM) was 99% (active).
For `Cn1c2nc(-[n+]3ccc(-c4ccccc4)cc3)nc-2c([O-])n(C)c1=O`, the growth inhibition [1, 7] was 3%, the growth inhibition [1, 8] was 3% and the growth inhibition ([1]; at 50.0 µM) was -7.35%. It also gave a growth inhibition [2, 7] of -3%, a growth inhibition [2, 8] of 8% and a growth inhibition ([2]; at 50.0 µM) of 2.95%. It also gave a growth inhibition [3, 7] of 1%, a growth inhibition [3, 8] of -4% and a growth inhibition ([3]; at 50.0 µM) of 9.9%. The growth inhibition [4, 7] was -3%, the growth inhibition [4, 8] was 1% and the growth inhibition ([4]; at 50.0 µM) was 72.3% (active). For the same compound, the growth inhibition [5, 7] was -1%, the growth inhibition [5, 8] was -3% and the growth inhibition ([5]; at 50.0 µM) was -2%. It also gave a growth inhibition [6, 7] of -1%, a growth inhibition [6, 8] of 16% and a growth inhibition ([6]; at 50.0 µM) of -7.5%.
For `CN(C)/N=N/c1nc(Cc2ccccc2)[nH]c1C(N)=O`, the growth inhibition [1, 7] was 98% (active), the growth inhibition [1, 8] was 98% (active) and the growth inhibition ([1]; at 50.0 µM) was 98.5% (active). The growth inhibition [2, 7] was 16%, the growth inhibition [2, 8] was 99% (active) and the growth inhibition ([2]; at 50.0 µM) was 94.6% (active). For the same compound, the growth inhibition [3, 7] was 38%, the growth inhibition [3, 8] was 99% (active) and the growth inhibition ([3]; at 50.0 µM) was 99.2% (active). For the same compound, the growth inhibition [4, 7] was 29%, the growth inhibition [4, 8] was 99% (active) and the growth inhibition ([4]; at 50.0 µM) was 92.9% (active). The growth inhibition [5, 7] was 67%, the growth inhibition [5, 8] was 99% (active) and the growth inhibition ([5]; at 50.0 µM) was 96.5% (active). The growth inhibition [6, 7] was 99% (active), the growth inhibition [6, 8] was 99% (active) and the growth inhibition ([6]; at 50.0 µM) was 98.8% (active).
For `O=[N+]([O-])c1ccc(-c2nc3c(o2)CCC3)cc1`, the growth inhibition [1, 7] was -85%, the growth inhibition [1, 8] was -83% and the growth inhibition ([1]; at 50.0 µM) was 9.15%. The growth inhibition [2, 7] was -15%, the growth inhibition [2, 8] was -15% and the growth inhibition ([2]; at 50.0 µM) was -2.9%. It also gave a growth inhibition [3, 7] of -22%, a growth inhibition [3, 8] of -22% and a growth inhibition ([3]; at 50.0 µM) of 6.4%. The growth inhibition [4, 7] was -57%, the growth inhibition [4, 8] was -62% and the growth inhibition ([4]; at 50.0 µM) was 25.1%. It also gave a growth inhibition [5, 7] of -72%, a growth inhibition [5, 8] of -82% and a growth inhibition ([5]; at 50.0 µM) of -4.6%. For the same compound, the growth inhibition [6, 7] was -92%, the growth inhibition [6, 8] was -61% and the growth inhibition ([6]; at 50.0 µM) was 3.25%.
With `Cc1csc2c1C(=O)c1ccsc1C2=O` the growth inhibition [1, 7] was 54%, the growth inhibition [1, 8] was 97% (active) and the growth inhibition ([1]; at 50.0 µM) was 88.8% (active). The growth inhibition [2, 7] was 50%, the growth inhibition [2, 8] was 99% (active) and the growth inhibition ([2]; at 50.0 µM) was 91.5% (active). The growth inhibition [3, 7] was 72% (active), the growth inhibition [3, 8] was 99% (active) and the growth inhibition ([3]; at 50.0 µM) was 92.2% (active). The growth inhibition [4, 7] was 31%, the growth inhibition [4, 8] was 98% (active) and the growth inhibition ([4]; at 50.0 µM) was 90.8% (active). For the same compound, the growth inhibition [5, 7] was 86% (active), the growth inhibition [5, 8] was 98% (active) and the growth inhibition ([5]; at 50.0 µM) was 91.5% (active). The growth inhibition [6, 7] was 65%, the growth inhibition [6, 8] was 99% (active) and the growth inhibition ([6]; at 50.0 µM) was 91.1% (active).
For `CN(C)Cc1cc(C(C)(C)C)cc(C2CCCCC2)c1O`, the growth inhibition [1, 7] was 2%, the growth inhibition [1, 8] was 58% and the growth inhibition ([1]; at 50.0 µM) was 66.4%. The growth inhibition [2, 7] was -9%, the growth inhibition [2, 8] was 66% and the growth inhibition ([2]; at 50.0 µM) was 38.5%. For the same compound, the growth inhibition [3, 7] was -1%, the growth inhibition [3, 8] was 95% (active) and the growth inhibition ([3]; at 50.0 µM) was 74.3% (active). The growth inhibition [4, 7] was -4%, the growth inhibition [4, 8] was 8% and the growth inhibition ([4]; at 50.0 µM) was 61.7%. The growth inhibition [5, 7] was -6%, the growth inhibition [5, 8] was 40% and the growth inhibition ([5]; at 50.0 µM) was 71.8% (active). The growth inhibition [6, 7] was 1%, the growth inhibition [6, 8] was 94% (active) and the growth inhibition ([6]; at 50.0 µM) was 92.4% (active).
With `O=[N+]([O-])c1ccc(-c2cccc(Cl)c2)c([N+](=O)[O-])c1` the growth inhibition [1, 7] was 6%, the growth inhibition [1, 8] was 98% (active) and the growth inhibition ([1]; at 50.0 µM) was 99.3% (active). For the same compound, the growth inhibition [2, 7] was -3%, the growth inhibition [2, 8] was 99% (active) and the growth inhibition ([2]; at 50.0 µM) was 99% (active). The growth inhibition [3, 7] was 13%, the growth inhibition [3, 8] was 99% (active) and the growth inhibition ([3]; at 50.0 µM) was 99.2% (active). The growth inhibition [4, 7] was -17%, the growth inhibition [4, 8] was 98% (active) and the growth inhibition ([4]; at 50.0 µM) was 91% (active). The growth inhibition [5, 7] was 9%, the growth inhibition [5, 8] was 99% (active) and the growth inhibition ([5]; at 50.0 µM) was 98.8% (active). For the same compound, the growth inhibition [6, 7] was 2%, the growth inhibition [6, 8] was 98% (active) and the growth inhibition ([6]; at 50.0 µM) was 97.9% (active).
